We go through 39 compounds from PubChem BioAssay (NCI).

Compounds without any hit were thinned out: in the full panel of roughly 79,000, 15% have a hit. Values without a mark were called inactive. Active and inactive are the calls of the source. No stated cut-off is given here; in the data, active means growth inhibition above about 70%; inactive means the rest.

The assay in a line: NCI Yeast Anticancer Drug Screen. Data for the mlh1 rad18 strain (AID 175). The note with it: S. cerevisiae mlh1 rad18 strain growth inhibition; at 50.0 µM; active compounds read high. In outline:
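Compound-treated yeast growth, normalised to vehicle controls. Strain bears defined DNA repair mutations.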
As to `COc1ccc([N+](=O)[O-])cc1`, the growth inhibition is -20.9%. The figure for `CC(Cl)CN1CCCCC1` (centres undefined) (tested in a mixture with another compound) is 17.9%; for `COc1cc2c(cc1OC)-c1c3c(cc4c1[C@@H](C2)N(C)CC4)OCO3` it is -17.6%; for `O=C(O)[C@H](O)[C@@H](O)C(=O)O.[Pb]` it is -9.2%. As for `O=C(NCCc1ccccn1)c1ccc2cc(C(=O)N3CC(CCl)c4ccc([N+](=O)[O-])cc43)[nH]c2c1` (centres undefined), the growth inhibition is -76.3%.

As for `CN(C)[C@@H]1C(=O)C(C(N)=O)=C(O)[C@]2(O)C(=O)C3C(=O)c4c(O)ccc(Cl)c4[C@](C)(O)[C@H]3C[C@@H]12` (some centres undefined), the growth inhibition is -2.9%. For `Cc1cc(C)c(O)c(C)c1`, the growth inhibition is 4.45%. `N#CC(N)c1ccccc1` (centres undefined): the growth inhibition was 12.6%.

Regarding `N#Cc1ccccn1`, the growth inhibition was 5.9%. Regarding `CCCCCCCC/C=C\CCCCCCCC(=O)OCC(COC(=O)CCCCCCC/C=C\CCCCCCCC)OC(=O)N(CCCl)CCCl`, the growth inhibition was 5.45%. The figure for `COC(=O)C(C)N(CCCl)P1(=O)OCCCN1CCCl` (centres undefined) is 20.6%; for `N#CS.N=C=S.O=N[O-].[Co+3].[NH-]CC[NH-].[NH-]CC[NH-]` it is 12.7%.

Turning to `ClCc1ccccc1`, the growth inhibition was 22.5%. The figure for `CCC1CN(CC(=O)c2ccc(Br)cc2)CCO1` (centres undefined) is 25%; for `CC(=O)C(C(C)=O)C(C)=O.[Cr]` it is 6.45%. The figure for `O=C(Cc1nc2ccccc2c(=O)n1-c1c(Cl)cccc1Cl)c1ccncc1` is 18.9%; for `CCCCOP(=O)(Nc1ccc(Cl)cc1)OCCCC` it is 99.5% (active). For the compound `CCOS(=O)(=O)c1ccc(C)cc1`, the growth inhibition is -5.2%. Consider `CC(C)=CC1CC(=[N+]=[N-])C(=O)C1(C)C` (centres undefined), for which the growth inhibition is 28.6%. In the case of `Cc1ccc(-n2c(=O)[nH]c3ccccc3c2=O)cc1[N+](=O)[O-]`, the growth inhibition is 26.6%. Regarding `O=[N+]([O-])c1ccc2c(c1)[O][Sn]([I])([I])[O]2`, the growth inhibition is -3.9%. The figure for `O=C(CN1C(=O)C2CCCCC2C1=O)N1CC1` (centres undefined) is -9.3%; for `NC1C(=O)NC(=O)NC1=O` it is 22.8%. For the compound `ClCCN(CCCl)c1ncnc2c1ncn2Cc1ccccc1`, the growth inhibition is -0.4%. On to `O=P(N1CCNCC1)(N1CCNCC1)N1CCNCC1`, for which the growth inhibition is -20.2%. On to `CCNP(=O)(OCC)OCC`, for which the growth inhibition was 17.9%. The figure for `COc1cc2c(cc1OC)CC[N+](C)=C2` is 2.65%; for `CCOP(=S)(Oc1ccccc1[N+](=O)[O-])c1ccccc1` (centres undefined) it is 10.2%. Turning to `NCCn1ccc2ccccc21`, the growth inhibition was 18.2%.

`ClC1=C(Cl)C2(Cl)C3C4CC(C5OC45)C3C1(Cl)C2(Cl)Cl` (centres undefined): the growth inhibition is -6.8%. The figure for `OC(Cc1ccccn1)C(Cl)(Cl)Cl` (centres undefined) is 3.9%. The figure for `O=NC1C(=O)NC(=O)NC1=O` is -3.65%. The figure for `C[C@]12CC[C@H](O)C=C1CC[C@@H]1[C@@H]2CC[C@]2(C)C(c3ccc(=O)oc3)CC[C@]12O` (some centres undefined) is 8.75%; for `O=[N+]([O-])c1ccc(SC2CCCCCCC2Br)c([N+](=O)[O-])c1` (centres undefined) it is -18.4%. With `CN(C)/N=C/c1c[nH]c2ccccc12`, the growth inhibition was -8.4%. The figure for `CC(=O)OCC1OC(S[As](C)C)C(OC(C)=O)C(OC(C)=O)C1OC(C)=O` (centres undefined) is 36.8%; for `COCC(=O)CP(=O)(OC)OC` it is 1.35%; for `OCCC[n+]1cccc2ccccc21` it is -1.7%. The figure for `CC1=CC(=Nc2ccc(N(CCCl)CCCl)cc2)C=C(C)C1=O` is 37.1%.
